For orientation: inhibition means the percentage by which the read-out fell short of the control. The low end stands for a response near the control, the high end for a response far below the control.

SMILES strings stand for the structures.

This assay deals with Tyrosine-protein kinase ABL1 (Homo sapiens), P00519 [E255K]. Conditions: at 1 µM.
Tyrosine-protein kinase ABL1 (Homo sapiens), P00519 [E255K], sequence (P00519 whole entry E255K): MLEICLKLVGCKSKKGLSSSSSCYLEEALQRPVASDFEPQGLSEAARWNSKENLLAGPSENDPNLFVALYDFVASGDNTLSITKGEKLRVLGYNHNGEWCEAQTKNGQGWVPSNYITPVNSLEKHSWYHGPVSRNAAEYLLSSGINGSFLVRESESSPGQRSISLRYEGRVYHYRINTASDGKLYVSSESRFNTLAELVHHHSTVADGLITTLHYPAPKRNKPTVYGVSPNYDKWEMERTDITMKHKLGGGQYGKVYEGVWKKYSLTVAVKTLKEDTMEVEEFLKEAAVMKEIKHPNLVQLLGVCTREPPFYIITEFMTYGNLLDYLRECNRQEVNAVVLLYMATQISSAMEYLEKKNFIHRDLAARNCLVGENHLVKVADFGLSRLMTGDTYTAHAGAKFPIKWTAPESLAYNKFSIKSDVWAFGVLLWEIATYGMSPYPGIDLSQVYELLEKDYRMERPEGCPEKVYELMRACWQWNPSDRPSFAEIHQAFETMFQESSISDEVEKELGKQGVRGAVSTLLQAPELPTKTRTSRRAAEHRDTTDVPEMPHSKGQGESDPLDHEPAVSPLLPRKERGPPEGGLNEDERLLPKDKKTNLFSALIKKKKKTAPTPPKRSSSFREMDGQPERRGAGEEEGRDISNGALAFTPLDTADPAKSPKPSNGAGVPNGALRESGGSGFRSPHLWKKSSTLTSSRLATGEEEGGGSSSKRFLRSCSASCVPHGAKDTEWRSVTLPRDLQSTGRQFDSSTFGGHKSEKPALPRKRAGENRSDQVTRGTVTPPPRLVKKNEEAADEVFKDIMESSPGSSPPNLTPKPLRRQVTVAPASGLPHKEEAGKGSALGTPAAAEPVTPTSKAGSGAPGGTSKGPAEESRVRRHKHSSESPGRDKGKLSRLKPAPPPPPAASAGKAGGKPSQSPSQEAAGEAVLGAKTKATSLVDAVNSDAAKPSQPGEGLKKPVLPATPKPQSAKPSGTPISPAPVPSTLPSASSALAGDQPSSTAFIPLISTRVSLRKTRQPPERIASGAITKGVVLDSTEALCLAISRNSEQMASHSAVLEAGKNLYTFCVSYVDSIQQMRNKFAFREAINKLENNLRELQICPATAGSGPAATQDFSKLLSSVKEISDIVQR
Regarding `O=C(Nc1ccc(Oc2ccc3[nH]c(NC(=O)c4ccccc4)nc3c2)cc1)Nc1cc(C(F)(F)F)ccc1F`, the inhibition came to 27%. Next, `CCS(=O)(=O)c1ccc(OC)c(Nc2ncc(-c3cccc(-c4ccccc4F)c3)o2)c1`: 84.4%; `C[C@@H](Oc1cc(-n2cnc3ccc(OCC4CCN(C)CC4)cc32)sc1C(N)=O)c1ccccc1Cl`: 4.51%; `Clc1ccc(CNc2nccc(-c3cnn4ncccc34)n2)cc1`: 3.72%.

`COc1ccc(C2=C(N3CCc4ccccc43)C(=O)NC2=O)cc1` displayed an inhibition of 3.94%. Next, `CCN(CC)Cc1ccc(Nc2nccc(-c3cnn4ncccc34)n2)cc1`: 22.6%; `COc1cc2ncn(-c3cc(OCc4ccccc4C(F)(F)F)c(C(C)=O)s3)c2cc1OC`: 4.89%; `Fc1ccc(-c2nc3n(c2-c2ccncc2)CCS3)cc1`: 4.79%.

For the molecule `COc1cccc(/C=N/Nc2ncnc3c2cnn3-c2cccc(OC)c2)c1`, the inhibition stood at 34.4%.

The molecule `CS(=O)(=O)CCNCc1ccc(-c2ccc3ncnc(Nc4ccc(OCc5ccccc5)c(Br)c4)c3c2)o1` returned an inhibition of 2.28%. Next, `COc1cc(N2CCN(C(C)C)CC2)ccc1Nc1nc(Nc2ccc(F)cc2C(=O)NC[C@@H](O)CO)c2cc[nH]c2n1`: 5.35%. Under `CN(C)c1ccc2c(c1)/C(=C/Nc1ccc(S(N)(=O)=O)cc1)C(=O)N2` stands 12.8%.

Molecule `CN(C)CCCNc1nccc(-c2c(-c3ccc(F)cc3)nn3cc(C(F)(F)F)ccc23)n1` showed an inhibition of 5.43%. Under `Nc1nccc(-c2c(-c3ccc(F)cc3)ncn2C2CCC(O)CC2)n1` (centres undefined) stands 16.9%; under `COc1cc2ncn(-c3cc(OCCc4ccccc4)c(C(N)=O)s3)c2cc1OC`, 6.39%. `CNC(=O)c1cncc(/C=C/c2c(C)cccc2C)c1`: the inhibition was determined as 50.1%.

Molecule `NCc1ccc(-n2c(-c3nonc3N)nc3cnccc32)cc1` displayed an inhibition of 2.62%. Under `Fc1ccc(-c2ncn(C3CCNCC3)c2-c2ccnc(Oc3ccc4c(c3)OCO4)n2)cc1` stands 4.48%; under `C#Cc1cccc(Nc2ncnc3ccc(OCCCCNCCS(C)(=O)=O)cc23)c1`, 19.7%; under `NS(=O)(=O)c1ccc(N/N=C2\C(=O)Nc3ccc(-c4cnco4)cc32)cc1`, 7.02%.

As for `O=C(NCC1CC1)c1ccc(-c2cccc(C(=O)NC3CC3)c2)cc1`, the inhibition is 3.09%. Next, `CCS(=O)(=O)c1ccc(OC)c(Nc2ncc(-c3ccccc3Cl)o2)c1`: 16.3%. Next, `COc1ccc(-c2ccc3c(NC(=O)C4CC4)n[nH]c3n2)cc1`: 9.06%. Next, `NC(=O)c1cc(-c2ccncc2)cc(-c2ccccc2)c1N`: 30.6%. The molecule `Fc1ccc(-c2c(-c3ccncc3)nc3n2CCS3)cc1` showed an inhibition of 4.74%.

Turning to `COc1ccc2cc(-c3c(-c4ccncc4)nc(-c4ccc(S(C)(=O)=O)cc4C)n3C)ccc2c1`, the inhibition was 10.9%. `Fc1ccc(-c2ncn(C3CCNCC3)c2-c2ccnc(Oc3ccc(Oc4ccccc4)cc3)n2)cc1` came in with an inhibition of 2.14%. Next, `COc1cc(Nc2ncc3c(C)nc(-c4cccc(C(F)(F)F)c4)n3n2)cc(OC)c1OC`: 7.54%; `CN(c1ccc(NC(=O)Nc2c(Cl)cccc2Cl)cc1)c1ccnc(Nc2cccc(CS(C)(=O)=O)c2)n1`: 35.9%.

Consider `COc1cc2ncn(-c3cc(OCc4cccs4)c(C(N)=O)s3)c2cc1OC`, for which the inhibition was 29.8%.

With `NC(=O)Cc1ccccc1Oc1nccc(-c2c(-c3ccc(F)cc3)ncn2C2CCNCC2)n1`, the inhibition was determined as 2.45%.

On to `C/C(Nc1ccc(S(N)(=O)=O)cc1)=C1/C(=O)Nc2ccccc21`, for which the inhibition was found to be 3.45%.

`Fc1ccc(-c2ncn(CCCN3CCOCC3)c2-c2ccncc2)cc1` showed an inhibition of 0.13%. Under `FC(F)(F)c1cccc(Nc2nccc(-c3cnn4nc(-c5ccccc5)ccc34)n2)c1` stands 2.38%.
